Where “and” joins values, the source holds several entries; their conditions need not be identical. Equal values may be shown once. About 2,000 (36%) of roughly 5,500 compounds were called active. About 18% were inconclusive and are not listed. Cut-off read from the data, not from the text of the source: active = normalized growth mostly below about 0.91 (no sharp cut-off); inconclusive = no clear call, values can overlap the other calls; inactive = mostly above about 0.92. The list shows a part of the results.
Experiment: chemical genetic growth profiling, strain panel (AID 1159580);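 note: tested at 20 µM; growth read once vehicle control cultures reached saturation at 30 °C; 1 = growth at the plate median or of vehicle wells; lower values mean less growth of the strain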
Conditions: S. cerevisiae deletion strains, growth OD

Measured: normalized growth

N=c1nc(N2CCCCC2)cc(N)n1O
inactive: locus YAL013W, strain DEP1, stronger effect = lower value 0.981 and 0.989 | locus YAL021C, strain ccr4, stronger effect = lower value 0.989 | locus YAL026C, strain drs2, stronger effect = lower value 1 | locus YAL030W, strain snc1, stronger effect = lower value 0.984 | locus YAL040C, strain CLN3, stronger effect = lower value 1.03 | locus YBL061C, strain skt5, stronger effect = lower value 0.977 | locus YBR009C, strain hhf1, stronger effect = lower value 1 | locus YBR021W, strain FUR4, stronger effect = lower value 1.09 | locus YBR023C, strain chs3, stronger effect = lower value 0.985 | locus YBR171W, strain sec66, stronger effect = lower value 0.984 | locus YBR229C, strain ROT2, stronger effect = lower value 0.955 | locus YBR231C, strain swc5, stronger effect = lower value 1 | locus YBR279W, strain paf1, stronger effect = lower value 0.992 | locus YCL011C, strain gbp2, stronger effect = lower value 0.963 | locus YCL016C, strain dcc1, stronger effect = lower value 0.97 | locus YCL029C, strain bik1, stronger effect = lower value 0.99 | locus YCL061C, strain MRC1 (second series), stronger effect = lower value 1 | locus YCL061C, strain MRC1, stronger effect = lower value 0.991 | locus YCL069W, strain vba3, stronger effect = lower value 0.992 | locus YCR088W, strain abp1, stronger effect = lower value 0.989 | locus YDL005C, strain med2, stronger effect = lower value 0.997 | locus YDL035C, strain GPR1, stronger effect = lower value 0.98 | locus YDL040C, strain nat1, stronger effect = lower value 0.992 | locus YDL074C, strain BRE1, stronger effect = lower value 1.02 | locus YDL101C, strain DUN1, stronger effect = lower value 0.988 | locus YDL134C, strain PPH21, stronger effect = lower value 0.975 | locus YDL185W, strain tfp1, stronger effect = lower value 0.978 | locus YDL192W, strain arf1, stronger effect = lower value 0.983 | locus YDR001C, strain nth1, stronger effect = lower value 0.979 | locus YDR069C, strain doa4, stronger effect = lower value 0.996 | locus YDR101C, strain arx1, stronger effect = lower value 1.01 | locus YDR137W, strain rgp1, stronger effect = lower value 0.977 | locus YDR150W, strain NUM1, stronger effect = lower value 0.963 and 1.01 | locus YDR159W, strain sac3, stronger effect = lower value 1.04 | locus YDR162C, strain NBP2, stronger effect = lower value 0.968 | locus YDR195W, strain ref2 0.981 | locus YDR297W, strain sur2, stronger effect = lower value 0.981 | locus YDR318W, strain mcm21, stronger effect = lower value 1 | locus YDR334W, strain swr1, stronger effect = lower value 0.936 | locus YDR335W, strain msn5, stronger effect = lower value 0.979 | locus YDR363W, strain ESC2, stronger effect = lower value 0.979 | locus YDR388W, stronger effect = lower value 0.949 | locus YDR392W, strain spt3, stronger effect = lower value 0.964 | locus YDR502C, strain sam2, stronger effect = lower value 0.959 | locus YEL003W, strain gim4, stronger effect = lower value 0.992 | locus YEL037C, strain rad23, stronger effect = lower value 0.989 | locus YEL061C, strain CIN8 (second series), stronger effect = lower value 0.982 | locus YEL061C, strain CIN8, stronger effect = lower value 0.982 | locus YER002W, strain NOP16, stronger effect = lower value 1.02 | locus YER015W, strain faa2, stronger effect = lower value 0.985 | locus YER016W, strain bim1, stronger effect = lower value 0.998 | locus YER110C, stronger effect = lower value 0.955 | locus YER111C, strain swi4, stronger effect = lower value 0.987 | locus YER155C, strain BEM2 (second series), stronger effect = lower value 1.03 | locus YER155C, strain BEM2, stronger effect = lower value 1.01 | locus YER167W, strain BCK2, stronger effect = lower value 0.989 | locus YFR010W, strain ubp6, stronger effect = lower value 0.982 | locus YGL078C, strain dbp3, stronger effect = lower value 0.985 | locus YGL086W, strain mad1, stronger effect = lower value 0.961 | locus YGL167C, strain pmr1, stronger effect = lower value 0.985 | locus YGL173C, strain kem1, stronger effect = lower value 0.984 | locus YGL227W, strain vid30, stronger effect = lower value 0.996 | locus YGL240W, strain doc1, stronger effect = lower value 1 | locus YGL248W, strain PDE1, stronger effect = lower value 0.981 | locus YGL253W, strain hxk2, stronger effect = lower value 0.96 | locus YGR078C, strain PAC10, stronger effect = lower value 1 and 0.978 | locus YGR135W, strain pre9, stronger effect = lower value 0.99 | locus YGR229C, strain SMI1, stronger effect = lower value 1.01 | locus YGR252W, strain gcn5, stronger effect = lower value 0.867 | locus YHR013C, strain ard1, stronger effect = lower value 0.962 | locus YHR027C, strain rpn1, stronger effect = lower value 0.976 | locus YHR030C, strain SLT2, stronger effect = lower value 0.982 | locus YHR079C, strain IRE1 (second series), stronger effect = lower value 1 | locus YHR079C, strain IRE1, stronger effect = lower value 0.997 | locus YHR094C, strain hxt1, stronger effect = lower value 0.991 | locus YHR129C, strain ARP1, stronger effect = lower value 0.988 | locus YHR142W, strain chs7, stronger effect = lower value 0.971 | locus YHR200W, strain rpn10, stronger effect = lower value 0.993 | locus YIL066C, strain RNR3, stronger effect = lower value 0.975 | locus YIL073C, strain SPO22, stronger effect = lower value 0.94 | locus YIL125W, strain kgd1, stronger effect = lower value 0.985 | locus YIR030C, strain dcg1, stronger effect = lower value 0.982 | locus YJL092W, strain hpr5, stronger effect = lower value 0.988 | locus YJL095W, strain BCK1 (second series), stronger effect = lower value 0.986 | locus YJL095W, strain BCK1, stronger effect = lower value 1.01 and 0.985 | locus YJL115W, strain asf1, stronger effect = lower value 0.966 | locus YJL129C, strain trk1, stronger effect = lower value 1 | locus YJL134W, strain LCB3, stronger effect = lower value 0.978 | locus YJL154C, strain vps35, stronger effect = lower value 0.976 | locus YJL164C, strain tpk1, stronger effect = lower value 0.999 | locus YJL166W, strain qcr8, stronger effect = lower value 0.957 | locus YJL168C, strain set2, stronger effect = lower value 0.995 | locus YJL187C, strain SWE1 (second series), stronger effect = lower value 0.983 | locus YJL187C, strain SWE1, stronger effect = lower value 0.992 | locus YJR043C, strain POL32, stronger effect = lower value 1.02 | locus YJR066W, strain TOR1, stronger effect = lower value 0.932

Reference: PubChem BioAssay AID1159580 (chemical genetic matrix, 2015)
